Results published in PubChem BioAssay (NCI).
About 79,000 compounds went through this panel and 15% of them were active in at least one assay; those are over-represented in the sample as a whole. Active and inactive are the calls of the source. No stated cut-off is given here; in the data, active means growth inhibition above about 70%; inactive means the rest.

assay: NCI Yeast Anticancer Drug Screen. Data for the mlh1 rad18 strain (AID 175); details: S. cerevisiae mlh1 rad18 strain growth inhibition; at 50.0 µM; hits give high values
Procedure: Growth inhibition of yeast strains with defined genetic alterations is measured as a screen for potential anti-cancer activity. Selected strains with alterations in DNA damage repair or cell cycle control were exposed to compounds and growth inhibition was measured relative to vehicle treated controls. The strain used in this assay is mlh1 rad18

SMILES	growth inhibition
S=C1NCCN1c1ccc(Cl)cc1	5.55% (inactive)
CCCCCC/C(C)=C/CCC(C)=O	-0.25% (inactive)
O=C1NN=C(C(O)c2ccccc2)C1(O)c1ccccc1 (stereo not given)	17.8% (inactive)
O=C(NC[N+]12CCO[B-]1(c1ccccc1)OCC2)c1ccccc1O (stereo not given)	10.5% (inactive)
C=CCN1C(N)=C(C#N)C(C#N)(C#N)C1CCC (stereo not given)	-36.6% (inactive)
CC1=C(C(=O)Nc2ccc(C)cc2)C(c2cccc([N+](=O)[O-])c2)C(C(=O)Nc2ccc(C)cc2)=C(C)N1	4.35% (inactive)
CC(C)(C)NC(NC(C)(C)C)=C(C(Cl)=C(Cl)Cl)[N+](=O)[O-]	-0.75% (inactive)
Oc1nc2nc[nH]n2c1N=Nc1ccccc1	6.9% (inactive)
COc1cc(NS(C)(=O)=O)ccc1Nc1c2ccccc2nc2c1[nH]c1ccc(NC3OC(CO)C(O)C(O)C3O)cc12 (stereo not given)	-27.6% (inactive)
CN1C(=O)C(Cl)(C#N)C(c2ccccc2)N(C)C1c1ccccc1 (stereo not given)	20.1% (inactive)
O=C(c1ccccc1)C(c1ccccc1)S(=O)(=O)N1CCCC1 (stereo not given)	26.9% (inactive)
O=Nc1c(O)[nH]c2c(Cl)cccc12	-5.25% (inactive)
O=S1c2ccccc2N=C(c2ccc3ccccc3c2)CC1c1ccccc1F (stereo not given)	6.8% (inactive)
CCC(CC)C(=O)OCCCc1ccccc1	4.4% (inactive)
COc1cc2c(c(OC)c1OC)-c1ccc(OC)c(=O)cc1C(NC(=O)COc1ccccc1)CC2 (stereo not given)	14.6% (inactive)
CC1COC(C(C)c2ccccc2)O1 (stereo not given)	6.1% (inactive)
O=C(O)c1cscc1-c1ccccc1	3.6% (inactive)
O=S(CC(O)(c1ccccc1)c1ccccc1)c1ccccc1 (stereo not given)	23.5% (inactive)
CCN(CC)CCCNc1ccc2ncn3c4ccc(O)cc4c(=O)c1c23	-6.65% (inactive)
CC(C)N(C(=O)c1cccc(C(=O)N(C(C)C)C(C)C)c1)C(C)C	33.4% (inactive)

SMILES	growth inhibition
Cc1ccc(NC2=CC(=O)c3ccccc3C2=O)cc1	9.45% (inactive)
CCOC(=O)C(=CNc1ccc(N(CC)CC)cc1)C(=O)OCC	0.35% (inactive)
CC12CC3C(CC1O2)C3(C)C (stereo not given)	-43.2% (inactive)
CC1(C(=O)Sc2ccccc2)OC1(C)c1ccccc1 (stereo not given)	18.1% (inactive)
COc1cccc(C=Nc2ccc(N(C)C)cc2)c1O.COc1cccc(C=Nc2ccc(N(C)C)cc2)c1O.[Co]	-2.3% (inactive)
COc1ccc(NC(=O)Nc2ccc(Br)cc2)cc1	-15.2% (inactive)
O=C(O)c1cc(/C=C/c2cc(O)ccc2O)ccc1O	-39.6% (inactive)
Cc1ccc2ccc(-c3cc4ccccc4s3)nc2c1	-6.1% (inactive)
CC1(C)OC2C(O1)[C@H]1OC(C(Cl)(Cl)Cl)=N[C@H]1C(I)[C@H]2N1C(=O)c2ccccc2C1=O (stereo not given in full)	3.55% (inactive)
C[N+](C)(C)CCOC(=O)/C=C/c1cnc[nH]1	16.1% (inactive)
CN(C)Cc1cc(C(=O)/C=C/c2c(F)cccc2Cl)cc(CN(C)C)c1O	7.35% (inactive)
CC1=C(c2cc(C(=O)Nc3nccs3)nc(NC#N)n2)Sc2ccccc2N1	10.3% (inactive)
OCC1OC(n2cc(I)c3c(Cl)ncnc32)C(O)C1O (stereo not given)	3.95% (inactive)
COc1c(C)c2c(c(C)c1Cl)Oc1c(C=O)c(O)c(Cl)c(C)c1C(=O)O2	54.4% (inactive)
C=C(C(=O)NC1CCCCC1)c1ccccc1	0% (inactive)
NCCC(=O)O	16.9% (inactive)
CCCCOC1OC[N+](C)(C)CC1(C)C (stereo not given)	26.2% (inactive)
CCC(C)C1(C)OC1C(=O)OC (stereo not given)	4.55% (inactive)
CSc1nc2c(c(=O)[nH]1)N=C(c1ccccc1)CC(c1ccccc1)N2 (stereo not given)	-5.85% (inactive)
Cc1ccc(/C=C/C(=N/NC(=O)c2ccccc2)C(C)CN(C)C)cc1 (stereo not given)	12.9% (inactive)
